Laboratory results from article PMC13541613, “GHT-SELEX demonstrates unexpectedly high intrinsic sequence specificity and complex DNA binding of many human transcription factors”.

These sequences were tested against ZNF721 full-length (Homo sapiens, UniProt Q8TF20-2 1-923) (assay: HT-SELEX; 20 mM HEPES pH 7, 140 mM KCl, 5 mM NaCl, 1 mM K2HPO4, 2 mM MgSO4, 100 uM EGTA, ZnSO4, 0.1% Tween20; room temperature, 1 h; high values mean tight binding). Conditions: protein: ivt; tags: eGFP (N-terminal); dsDNA, one strand shown.
Sequence of ZNF721 full-length (Q8TF20 other isoform, or with tags, fused parts or gaps): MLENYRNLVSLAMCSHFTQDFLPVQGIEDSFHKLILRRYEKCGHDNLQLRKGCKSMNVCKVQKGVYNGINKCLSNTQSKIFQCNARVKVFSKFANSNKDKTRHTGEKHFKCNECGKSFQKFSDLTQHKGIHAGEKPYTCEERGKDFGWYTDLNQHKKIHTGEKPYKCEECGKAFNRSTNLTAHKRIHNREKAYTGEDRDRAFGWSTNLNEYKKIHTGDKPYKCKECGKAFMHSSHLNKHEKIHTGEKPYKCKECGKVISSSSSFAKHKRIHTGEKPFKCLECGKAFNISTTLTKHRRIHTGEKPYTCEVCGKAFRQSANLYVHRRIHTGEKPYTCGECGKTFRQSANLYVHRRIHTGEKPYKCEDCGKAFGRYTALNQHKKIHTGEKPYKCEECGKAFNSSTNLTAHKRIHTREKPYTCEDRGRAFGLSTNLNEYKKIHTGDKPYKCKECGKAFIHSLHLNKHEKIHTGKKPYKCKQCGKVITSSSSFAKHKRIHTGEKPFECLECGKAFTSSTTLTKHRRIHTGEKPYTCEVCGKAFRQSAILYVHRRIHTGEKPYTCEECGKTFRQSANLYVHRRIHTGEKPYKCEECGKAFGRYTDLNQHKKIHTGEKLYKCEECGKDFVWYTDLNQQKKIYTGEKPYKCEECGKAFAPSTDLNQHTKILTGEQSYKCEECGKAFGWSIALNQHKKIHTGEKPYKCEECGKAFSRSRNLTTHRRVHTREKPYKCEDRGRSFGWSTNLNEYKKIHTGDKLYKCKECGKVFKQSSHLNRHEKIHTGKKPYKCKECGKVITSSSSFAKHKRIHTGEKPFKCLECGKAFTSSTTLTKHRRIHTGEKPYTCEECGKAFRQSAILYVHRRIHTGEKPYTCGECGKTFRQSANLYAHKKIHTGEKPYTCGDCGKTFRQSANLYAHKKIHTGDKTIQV
Method in brief: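 In HEPES/KCl low-stringency buffer with Tween20, a bead-immobilised tagged transcription factor (full-length or DNA-binding-domain fragment, from HEK293 lysate or cell-free extract) was incubated with a randomized 40-base DNA library for 1 h at room temperature. DNA retained after washing was heat-eluted, amplified by PCR over successive cycles and Illumina-sequenced, giving ~3 million 60 bp reads per sample. The reported binding signal, a relative k-mer count in those selected reads, rises with tighter binding.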

Row | Sequence | binding signal
1 | AAAAAGCATC | 0.123 relative 10-mer count
2 | CAGCGTCTCC | 0.299 relative 10-mer count
3 | CCTCCGCCCC | 0.161 relative 10-mer count
4 | CCTCCCCCCG | 0.143 relative 10-mer count
5 | CCGCCCGCCC | 0.136 relative 10-mer count
6 | AAAAGCAGCC | 0.136 relative 10-mer count
7 | CACCTCCCCA | 0.115 relative 10-mer count
8 | CACACCCCAC | 0.123 relative 10-mer count
9 | AGTGTATCCA | 0.248 relative 10-mer count
10 | CCACGCCCCC | 0.187 relative 10-mer count
11 | CCCCTCTCCC | 0.107 relative 10-mer count
12 | AGCATACCCT | 0.346 relative 10-mer count
13 | GAAGCGTACC | 0.104 relative 10-mer count
14 | AAAGCAGCAT | 0.31 relative 10-mer count
15 | ACCCACCCGC | 0.102 relative 10-mer count
16 | AGCATACCCA | 0.391 relative 10-mer count
17 | CCCCCAGCCC | 0.146 relative 10-mer count
18 | ACCCCCCTCC | 0.142 relative 10-mer count
19 | ACCACCCGCC | 0.125 relative 10-mer count
20 | TCCCACCCCA | 0.147 relative 10-mer count

Row | Sequence | binding signal
21 | ACAGCGTTAC | 0.102 relative 10-mer count
22 | CCACCCCTCC | 0.209 relative 10-mer count
23 | CCCCCCACGC | 0.139 relative 10-mer count
24 | CACCCTACCC | 0.107 relative 10-mer count
25 | CCACCCACAC | 0.152 relative 10-mer count
26 | CCCCCACCGC | 0.192 relative 10-mer count
27 | CCACCCTACC | 0.115 relative 10-mer count
28 | CCCCTCCCCG | 0.128 relative 10-mer count
29 | CCCCCCCCCA | 0.16 relative 10-mer count
30 | CCTCCCGCCC | 0.161 relative 10-mer count
31 | CCCCCTACCC | 0.155 relative 10-mer count
32 | GCCCCCACCC | 0.19 relative 10-mer count
33 | GCATACCCTA | 0.202 relative 10-mer count
34 | CCCACCGTCC | 0.105 relative 10-mer count
35 | AGCTATACCA | 0.14 relative 10-mer count
36 | AAAAGCGTAC | 0.118 relative 10-mer count
37 | CACCACCCCG | 0.135 relative 10-mer count
38 | CCTCCACCCC | 0.263 relative 10-mer count
39 | CCCCTACCCC | 0.199 relative 10-mer count
40 | CACCCCTCCC | 0.181 relative 10-mer count
